According to PubChem BioAssay (NCI):
The panel holds about 79,000 compounds, 15% with a hit somewhere; the sample as a whole holds those more often. Unmarked numbers belong to inactive results. Calls of active or inactive are those of the source. No stated cut-off is given here; in the data, active means growth inhibition above about 70%; inactive means the rest.

What was measured:
[1] = NCI Yeast Anticancer Drug Screen. Data for the rad50 strain (AID 155);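 further: 0% = growth of vehicle-only cultures of the same strain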; settings: S. cerevisiae rad50 strain growth inhibition, stronger effect = higher value
Method in brief: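 Yeast carrying a defined DNA repair defect were exposed to test compounds, and growth was compared with vehicle-treated controls to give percent inhibition.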

[2] = NCI Yeast Anticancer Drug Screen. Data for the mec2-1 strain (AID 157); settings: S. cerevisiae mec2-1 strain, stronger effect = higher value
Method in brief: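 Readout is yeast growth inhibition, normalised to vehicle-treated controls, in the mec2-1 strain exposed to compound.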

[3] = NCI Yeast Anticancer Drug Screen. Data for the sgs1 mgt1 strain (AID 161);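 further: 0% = growth of cultures given vehicle only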; settings: S. cerevisiae sgs1 mgt1 strain, stronger effect = higher value
Method in brief: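 This yeast growth screen uses a strain with defined DNA-repair lesions; compound-treated growth is compared with vehicle-treated growth.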

[4] = NCI Yeast Anticancer Drug Screen. Data for the cln2 rad14 strain (AID 165);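 further: 0% = growth equal to vehicle treated cultures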; settings: S. cerevisiae cln2 rad14 strain, stronger effect = higher value
Method in brief: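 Relative to vehicle controls, growth inhibition of compound-treated cln2 rad14 yeast was recorded.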

[5] = NCI Yeast Anticancer Drug Screen. Data for the bub3 strain (AID 167); settings: S. cerevisiae bub3 mutant strain, stronger effect = higher value
Method in brief: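 Compounds were applied to a genetically altered yeast strain carrying a cell-cycle control defect. Growth inhibition was scored against vehicle-treated controls.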

[6] = NCI Yeast Anticancer Drug Screen. Data for the mlh1 rad18 strain (AID 175); settings: S. cerevisiae mlh1 rad18 strain growth inhibition, stronger effect = higher value
Method in brief: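 Test agents were incubated with a yeast strain of defined genotype (DNA damage repair defect). Inhibition of growth was derived by comparison with vehicle-exposed cultures.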

[7] = at 5.0 µM (retest, dose inferred, filed as 0.5)
[8] = at 50.0 µM (retest, dose inferred, filed as 5.0)

Row | Compound | growth inhibition [1, 7] | growth inhibition [1, 8] | growth inhibition ([1]; at 50.0 µM) | growth inhibition [2, 7] | growth inhibition [2, 8] | growth inhibition ([2]; at 50.0 µM) | growth inhibition [3, 7] | growth inhibition [3, 8] | growth inhibition ([3]; at 50.0 µM) | growth inhibition [4, 7] | growth inhibition [4, 8] | growth inhibition ([4]; at 50.0 µM) | growth inhibition [5, 7] | growth inhibition [5, 8] | growth inhibition ([5]; at 50.0 µM) | growth inhibition [6, 7] | growth inhibition [6, 8] | growth inhibition ([6]; at 50.0 µM)
1 | COC(=O)C1C(O)C(C)C(=O)C(C)/C=C\C=C(C)C(=O)Nc2c(C)c(OC(C)=O)c3c(c2O)C(=O)C(C)=C2OCOC(=C23)C(C)=CC(C)(O)C(O)C(C)C1O (stereo not given) | 9% | 52% | 88.1% (active) | -3% | 77% (active) | 88.8% (active) | 0% | 59% | 92.2% (active) | 9% | 75% (active) | 75.6% (active) | -4% | 76% (active) | 87.3% (active) | -19% | 68% | 81% (active)
2 | Nc1ncnc2nc(-c3ccc(C[P+](c4ccccc4)(c4ccccc4)c4ccccc4)cc3)[nH]c12 | -6% | 77% (active) | 72% (active) | 11% | 43% | 66.2% | 0% | 78% (active) | 73.8% (active) | -10% | 61% | 62.6% | 11% | 61% | 54.8% | -6% | 83% (active) | 69.8%
3 | Cc1cccc2c1C(=O)N(CC[P+](c1ccccc1)(c1ccccc1)c1ccccc1)C2=O | 77% (active) | 85% (active) | 58.1% | 58% | 87% (active) | 70.3% (active) | 70% (active) | 93% (active) | 61.9% | 58% | 91% (active) | 35.3% | 80% (active) | 95% (active) | 70.5% (active) | 64% | 86% (active) | 67.9%
4 | c1cc[c]([Sn]([O]c2cccc3cccnc23)([c]2ccccc2)[c]2ccccc2)cc1 | 99% (active) | 21% | 89.5% (active) | 100% (active) | 10% | 92.2% (active) | 100% (active) | 30% | 89.6% (active) | 99% (active) | 11% | 85.8% (active) | 99% (active) | 63% | 90.8% (active) | 100% (active) | 14% | 93% (active)
5 | O=C(O)c1ccc(NC(c2ccccc2)c2ccc3cccnc3c2O)cc1 (stereo not given) | -12% | 98% (active) | 98.2% (active) | 2% | 98% (active) | 98% (active) | -8% | 98% (active) | 97.8% (active) | -40% | 95% (active) | 97.5% (active) | -3% | 98% (active) | 97.7% (active) | 9% | 98% (active) | 98.2% (active)
